Shown are actives, neighbours in structure and some others; about 12% of the full set was active somewhere.
JMJD2A Tudor inh = blocks the human JMJD2A Tudor domain; O75164; AlphaScreen JMJD2A-Tudor / H3K4me3 peptide binding; Potency, µM (highest dose often 114 µM), without a hit: at the top dose activity change, negative = inhibition, hits mostly inhibitors; 390,000 tested, 4.4% active; AID 504339; also: % is scaled to controls: 0 for no effect and ±100 for the full control effect; nearly all actives have a fitted effect of over 50% in size
TDP1 inh = blocks human tyrosyl-DNA phosphodiesterase 1. Q9NUW8. recombinant TDP1, AlphaScreen DNA substrate cleavage. Potency, µM (titrated, usually from 130 µM), for inactives: top-dose activity change, negative = inhibition, hits mostly inhibitors. 350,000 tested, 0.28% active; also: % is scaled to controls: 0 for no effect and ±100 for the full control effect; nearly all actives have a fitted effect of over 40% in size
Target sequence (Q9NUW8 whole entry, looked up): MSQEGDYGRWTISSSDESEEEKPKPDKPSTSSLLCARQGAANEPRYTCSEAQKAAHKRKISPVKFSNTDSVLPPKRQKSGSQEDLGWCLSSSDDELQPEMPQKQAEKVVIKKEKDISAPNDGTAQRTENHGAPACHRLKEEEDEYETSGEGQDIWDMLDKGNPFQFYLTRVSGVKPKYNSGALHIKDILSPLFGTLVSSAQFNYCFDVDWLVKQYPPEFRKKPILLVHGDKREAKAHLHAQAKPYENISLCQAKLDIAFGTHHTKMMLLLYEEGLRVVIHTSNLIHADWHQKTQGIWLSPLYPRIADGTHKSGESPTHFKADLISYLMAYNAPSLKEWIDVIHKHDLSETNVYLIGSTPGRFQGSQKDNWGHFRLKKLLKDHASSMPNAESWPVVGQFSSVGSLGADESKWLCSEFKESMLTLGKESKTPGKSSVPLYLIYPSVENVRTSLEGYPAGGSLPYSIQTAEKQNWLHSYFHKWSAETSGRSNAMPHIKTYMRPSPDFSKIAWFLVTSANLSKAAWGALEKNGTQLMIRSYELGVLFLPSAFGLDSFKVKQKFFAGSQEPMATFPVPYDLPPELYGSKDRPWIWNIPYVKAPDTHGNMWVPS
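Steps: enzyme plus compound, 15 min RT; add biotin/phosphotyrosine-FITC oligonucleotide (15 nM final), react 5 min; add donor/acceptor beads (10 ug/ml final), 10 min; read AlphaScreen. Tdp1 at 1 nM final.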
Sfp inh = inhibitors of Bacillus subtilis Sfp phosphopantetheinyl transferase; Q9F4F7; Biochemical Sfp PPTase activity, qHTS; Potency, µM, inactives show largest response in the series, negative = inhibition, most hits filed as inhibitors; 310,000 tested, 3.5% active;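 also: the enzyme is Sfp with the accession as filed and its product quenches rhodamine fluorescence; 0% = enzyme reaction without inhibitor and -100% = no enzyme wells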
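Reaction rates are the 30-min fluorescence difference (ex 525, em 598 nm) in wells containing 15 nM Sfp, 5 uM rhodamine-CoA and 12.5 uM BHQ-2-YbbR at pH 7.6 with 10 mM MgCl2.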
HP1b binding inh = HP1-beta chromodomain-methylated histone interaction inhibition; P83916; AlphaScreen HP1-beta / biotin-H3K9me3 peptide binding; Potency, µM (titrated, usually from 114 µM), inactives show at the top dose activity change, negative = inhibition, hits mostly inhibitors; 390,000 tested, 0.56% active; also: nearly all actives have a fitted effect of over 70% in size
Target sequence (P83916 whole entry, looked up): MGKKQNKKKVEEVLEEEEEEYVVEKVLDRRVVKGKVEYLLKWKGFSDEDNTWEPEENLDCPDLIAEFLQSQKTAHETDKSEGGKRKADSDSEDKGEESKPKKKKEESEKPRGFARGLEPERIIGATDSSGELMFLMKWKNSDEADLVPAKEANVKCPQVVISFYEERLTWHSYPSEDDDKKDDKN
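Compound inhibition of the preformed complex between 50 nM HP1-beta and 50 nM biotinylated H3K9me3 peptide was read by AlphaScreen. Buffer was PBS pH 7.4 with 0.01% Tween-20. Incubations ran 30 min at room temperature, with 10 ug/mL donor/acceptor beads.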
BAZ2B inh = BAZ2B (human) inhibition; AlphaScreen BAZ2B-H3K14Ac peptide displacement; Potency, µM (titrated, usually from 114 µM), for inactives: at the highest dose activity change, negative = inhibition, actives largely listed as inhibitors; 360,000 tested, 4.4% active; AID 504333; also: % is scaled to controls: 0 for no effect and ±100 for the full control effect; nearly all actives have a fitted effect of over 60% in size
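Multi-concentration screen (max 110 uM) measuring displacement of acetylated histone H3 peptide from BAZ2B by AlphaScreen, using 50 nM protein, 50 nM peptide and 10 ug/mL streptavidin donor plus Ni-chelate acceptor beads.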
G9a block = inhibitors of human histone lysine methyltransferase G9a; Q96KQ7; G9a H3K9 monomethylation, AlphaScreen, 2 h; Potency, µM (series often up to 102 µM), for inactives: at the top dose activity, negative = inhibition, usual class: inhibitors; 350,000 tested, 8.8% active; AID 504332; also: % is scaled to controls: 0 for no effect and ±100 for the full control effect; nearly all actives have a fitted effect of over 75% in size
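Methyltransferase reactions run at room temperature for 2 h (20 nM enzyme, 500 nM biotin-H3K9 peptide, 20 uM SAM) after a 15 min compound preincubation; product detected by AlphaScreen beads and anti-H3K9me1 antibody.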
The depositor's hits bear a star; ? = inconclusive; . = not tested or not shown; ! = a repeat was not active; [ ] = dose if it differs, or a comment. Calls follow the shape of the dose curve; as a rule, active = well fitted curve in the direction sought with a large enough effect; inconclusive = small, poorly fitted or top-dose-only effect, or another doubt; inactive = no such curve, though single readings can be large; an effect the other way counts as inactive or inconclusive. Potency is read from the fitted curve at half-maximal effect.

SMILES | JMJD2A Tudor inh | TDP1 inh | Sfp inh | HP1b binding inh | BAZ2B inh | G9a block
O=C(Cc1ccc(NC(=O)C2CCN(C(=O)C3CCC3)CC2)cc1)Nc1cccc(C(=O)N2CCCCC2)c1 | -21.2% | . | . | 28.5% | . | .
COc1cc(/C=N/NC(N)=O)cc([N+](=O)[O-])c1O | -23.6% | ? | -1.7% | -17.4% | ? | ?
C=CCOc1cccc(C2/C(=C(/O)c3ccc(C)cc3)C(=O)C(=O)N2CCN2CCOCC2)c1 (stereo unspecified) | 1.3% | 5.9% | 0.5% | 53.1% | -7.8% | ?
Cc1nc2sc(C(c3ccccc3)N3CCC(O)CC3)c(O)n2n1 (stereo unspecified) | -8.8% | 2.0% | 22.2% | 17.0% | -2.1% | -0.3%
CN1CCN(c2ccc(CNS(=O)(=O)c3ccc(Cl)cc3)cc2)CC1 | 2.1% | 2.7% | 10.4% | 24.9% | -3.6% | 13.3%
COc1ccccc1CNC(=O)CN(CCc1ccccc1)S(C)(=O)=O | -4.2% | 5.4% | -0.3% | 10.1% | 6.1% | -37.9%
NCCCC[C@H](N)C(=O)N[C@@H](CCCN=C(N)N)C(=O)N1CCC[C@H]1C(=O)N1CCC[C@H]1C(=O)NCC(=O)N[C@@H](Cc1ccccc1)C(=O)N[C@@H](CO)C(=O)N1CCC[C@H]1C(=O)N[C@@H](Cc1ccccc1)C(=O)O | . | 6.2% | 6.3% | . | . | .
CCOC(=O)C(Nc1ccc2ccccc2c1)C(=O)OCC | ? | 0.0% | -1.1% | -35.4% | 50.1µM* | 2µM*
COc1ccc(C(=O)OCc2ccccc2F)cc1S(=O)(=O)N1CCCC1 | -12.0% | -0.3% | . | 25.6% | -3.7% | 17.9%[59 µM]
O=C(Nc1cccc(Cl)c1)N1CC2CCCN2c2ccccc21 (stereo unspecified) | 14.1µM* | 11.4% | . | ? | 17.8µM* | 2.24µM*
CCn1c(CSc2nc3ccccc3s2)nc2ccccc21 | -8.3% | 4.7% | -16.5% | 31.1% | -2.9% | 10µM*
Cc1ccc(NCCNc2ccc(C)cc2)cc1 | 22.4µM* | 10.4% | 11.9% | -41.1% | . | ?
C#CCSc1nnc(CSc2nc3ccccc3s2)n1-c1ccccc1 | -19.8% | 2.3% | -11.7% | 40.7% | -7.0% | ?
CN(CCO)c1cc(Sc2nc3ccccc3s2)c2nonc2c1[N+](=O)[O-] | 22.4µM* | 4.8% | 25.1µM* | ? | -29.9%[57.1 µM] | ?
COc1cccc(NC(=O)Cn2cc(C(=O)c3ccc(C)cc3)c(=O)c3cc(OC)ccc32)c1 | ? | ? | . | 20.9% | -32.5% | ?
O=C(O)c1csc(-c2ccc(Cl)cc2)n1 | -20.5% | 0.0% | -9.4% | -1.6% | ? | 56.2µM*
O=C(O)C1CCC(C(=O)O)O1 (stereo unspecified) | 44.7µM* | . | . | -10.6%[57 µM] | . | .
COc1ccc(NC(=O)N2c3ccccc3C(C)=CC2(C)C)cc1 | -24.1%[57.1 µM] | 2.7% | 7.0% | -15.6% | -31.8% | ?
O=[N+]([O-])c1ccc(N2CCN(CC3CCCCC3)CC2)cc1 | 17.8µM* | . | -25.4% | ? | 56.2µM* | -10.4%[0.501 µM]
O=C(NNC(=S)NCc1ccccc1)c1cccc([N+](=O)[O-])c1 | -28.2% | 6.1% | 10.2% | 20.0% | -20.4% | -42.4%
Cc1c(C)n(Cc2ccc(F)cc2)c2ccc(C(=O)NCc3ccco3)cc12 | ? | 0.0% | . | 50.6% | 2.7% | 3.5%[59 µM]
CC1=NN(c2nc3ccccc3[nH]2)C(=O)/C1=C/N(C)C | 56.2µM* | 7.9% | 17.9% | 48.4% | 22.4µM* | 34.3%[59 µM]
Cc1ccc(S(=O)(=O)Nc2nc3ccccc3nc2NCC2CCCO2)cc1 (stereo unspecified) | -5.0% | . | 21.2% | 23.6% | 1.4% | -5.0%
CNC(=O)c1ccc(NC(=O)CC2SC(N3CCCC3)=NC2=O)cc1 (stereo unspecified) | 2.9% | -0.4% | . | 40.4% | -13.1% | 2µM*
COc1ccc(CNC(=O)c2c(C)oc3c2C(=O)c2ccccc2C3=O)cc1 | ? | 3.9% | 9.6% | 7.5% | 7.94µM* | 11.2µM*
SMILES | JMJD2A Tudor inh | TDP1 inh | Sfp inh | HP1b binding inh | BAZ2B inh | G9a block
CCOC(=O)c1c(C)oc2c1c(C=NCCO)c(O)c1ccccc12 | ? | 3.1% | 50.1µM* | -2.1% | -38.7% | 50.1µM*
CCOC(=O)C1=C(N)Oc2ccc(Br)cc2[C@@H]1[C@@H](C#N)C(=O)OCC | . | 1.9%[56.1 µM] | -4.5% | . | . | .
O=C(NC(=S)N1CCN(c2ccccn2)CC1)c1ccco1 | -12.4% | 1.2% | -27.1% | 11.5% | ? | 56.2µM*
CCCCNCc1cccn1-c1ccccc1 | 5.01µM* | -4.4% | -24.0% | ? | 70.8µM* | ?
CCN(C(=O)CSc1nnc(SC)s1)c1c(N)n(Cc2ccccc2)c(=O)[nH]c1=O | 6.4% | 1.4% | . | 67.2% | -1.2% | 0.6%[12.7 µM]
O=C(Nc1nccs1)c1ccc(NC(=O)C2CC=CCC2C(=O)O)cc1 (stereo unspecified) | -15.8% | 1.2% | 20.7% | 19.5% | -27.2% | -6.0%
O=C(CNS(=O)(=O)c1ccccc1)OCC(=O)c1ccc([N+](=O)[O-])cc1 | ? | -10.8% | 79.4µM* | 37.4% | -25.8% | 7.08µM*
O=C1NC(c2ccccc2Cl)Nc2ccccc21 (stereo unspecified) | -30.0% | 5.1% | 8.3% | 26.3% | -1.3% | 15.2%[59 µM]
O=C1C2C3C=CC(C4CC34)C2C(=O)N1/N=C/c1ccc(-c2ccc(F)cc2[N+](=O)[O-])o1 (stereo unspecified) | ? | 6.6% | -24.3% | -23.8% | ? | 8.91µM*
CC(=O)c1c(CC(=O)O)[nH]n(-c2nc3ccccc3s2)c1=O | 79.4µM* | . | 8.0% | -3.7% | -8.8% | ?
C=CCNC(=O)c1c(C(F)(F)F)nn(C)c1Cl | -5.6% | -2.9% | 9.3% | 42.1% | 0.4% | 44.0%
CCCOc1ccc(C(=O)Nc2ccc(NC(=O)c3ccccc3)c(Br)c2)cc1 | -7.8% | -0.4%[12.3 µM] | . | 43.3% | -2.7% | -35.0%[59 µM]
CSc1ccc(C2c3[nH]c4ccccc4c3CCN2C(=O)CCc2ccccc2)cc1 (stereo unspecified) | ? | 5.4% | . | -4.7%[57 µM] | -27.7% | -42.3%[59 µM]
CC(C)c1ccc(NNC(=O)C2CCC2)cc1 | ? | 8.6% | -1.8% | 36.6% | -14.2% | 7.08µM*
Cc1ccccc1C(=O)Nc1ccccc1C(=O)OCc1cc(=O)n2ccsc2n1 | -15.6% | 3.8% | . | 33.3% | 0.7% | 20.2%[59 µM]
N#Cc1nc(/C=C/c2ccccc2)oc1NCCCN1CCOCC1 | 7.9% | 3.9% | -1.8% | 15.4% | -2.9% | -4.4%
